# Data as given in the supplement of paper PMC10933113.
# Where a name gives a salt, the structure may show the parent alone. ± gives the uncertainty stated by the source.
# System: THP-1
# Assay: CD54 surface expression induction over DMSO control (% over DMSO); higher = stronger dendritic cell activation
# Settings: exposure time: 24 h
# Description: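 hCLAT-like CD54 and CD86 surface expression on THP1 cells after 24 h exposure at a single concentration (highest non-cytotoxic concentration, or 100-200 µM if not cytotoxic). Flow cytometry (iQue) was run on 5,000 live cells.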
row,SMILES,CD54 surface expression induction
1,CCCCCCC(C)O (stereo not given) [2-Octanol] (200 µM),-1.7 ± 0.35
2,COc1ccc2cc(CCC(C)=O)ccc2c1 [Nabumetone] (100 µM),-12.2 ± 1.2
3,O=C(Nc1ccccc1)c1cc([N+](=O)[O-])ccc1Cl [2-Chloro-5-nitro-N-phenylbenzamide] (200 µM),4.72 ± 3.4
4,CCC(=O)C=Cc1ccc(OC)cc1 [1-(4-Methoxyphenyl)-1-pentene-3-one] (200 µM),-15.2 ± 1.7
5,Nc1ccc(/N=N/c2ccccc2)c(N)n1 [Phenazopyridine hydrochloride] (100 µM),-3.19 ± 0.03
6,Cc1cc(C2(c3cc(C)c(O)cc3C)OS(=O)(=O)c3ccccc32)c(C)cc1O [p-Xylenol blue] (200 µM),8.91 ± 6.7
7,C/C=C1\C(=O)C[C@H]2[C@@H]3CCC4=CC(=O)CC[C@]4(C)[C@H]3CC[C@]12C [Guggulsterone Z] (100 µM),-3.76 ± 3.3
8,C=CC(C)(CCC=C(C)C)OC(=O)CC(C)C (stereo not given) [Linalyl isovalerate] (200 µM),16.3 ± 11
9,"CC(C)(C)c1cc(O)c(C(C)(C)C)cc1O [2,5-Di-tert-butylbenzene-1,4-diol] (100 µM)",38.2 ± 50
10,CCCCOCCOCCOCCO [2-[2-(2-Butoxyethoxy)ethoxy]ethanol] (115 µM),20.1 ± 15
11,C=CCOC(=O)/C=C\C(=O)OCC=C [Diprop-2-en-1-yl (2Z)-but-2-enedioate] (203 µM),-3.66 ± 5.6
12,Nc1cc(-c2ccncc2)c[nH]c1=O [Amrinone] (100 µM),-1.65 ± 0.59
13,O=c1n(CC2CO2)c(=O)n(CC2CO2)c(=O)n1CC1CO1 (stereo not given) [Triglycidyl isocyanurate] (10 µM),4 ± 1.7
14,NC(=O)n1c(O)c(C(=O)c2cccs2)c2cc(Cl)ccc21 [Tenidap*] (200 µM),157 ± 35
15,Cc1ccc(N)cc1O [5-Amino-2-methylphenol] (200 µM),34.1 ± 7.2
16,CC(C(=O)O)c1ccc(/C=C2\CCCCC2=O)cc1 (stereo not given) [Pelubiprofen] (100 µM),-1.67 ± 0.26
17,Cc1c(C)n(CCN(C)C)c2ccc(C(=O)OCCN(C)C)cc12 [Amindocate] (100 µM),-6.56 ± 2.9
18,Clc1ccc(C(Cn2ccnc2)OCc2c(Cl)cccc2Cl)c(Cl)c1 (stereo not given) [Isoconazole] (100 µM),56.6 ± 9.5
19,O=C(Oc1ccccc1)c1cccc(C(=O)Oc2ccccc2)c1 [Diphenyl isophthalate] (200 µM),-2.76 ± 5
20,O=C1c2cccc(O)c2C(=O)c2c(O)cc(CO)cc21 [Aloe-emodin] (100 µM),24.6 ± 18

row,SMILES,CD54 surface expression induction
1,"COc1cc(C(C)(C)C)c(O)c(C(C)(C)C)c1 [2,6-Di-tert-butyl-4-methoxyphenol] (200 µM)",14.5 ± 0.32
2,COC(=O)Nc1nc2cc([S+]([O-])c3ccccc3)ccc2[nH]1 (stereo not given) [Oxfendazole] (100 µM),17.4 ± 3.6
3,CC/C=C\C/C=C\C/C=C\CCCCCCCC(=O)OCC [Ethyl linolenate] (10 µM),-3.84 ± 2.1
4,O=C(Oc1ccccc1)c1ccccc1O [Phenyl salicylate] (200 µM),-8.79 ± 7.5
5,"CCCCNC(=S)NCCCC [N,N'-Dibutylthiourea] (10 µM)",-6.77 ± 3.8
6,NC(=O)N/N=C/c1ccc([N+](=O)[O-])o1 [Nitrofurazone] (200 µM),15.9 ± 5.6
7,CCCCC1C(=O)N(c2ccccc2)N(c2ccc(O)cc2)C1=O (stereo not given) [Oxyphenbutazone] (10 µM),2.37 ± 6.7
8,Cc1c(C)n(Cc2ccccc2)c2ccc(C(=O)OCCN(C)C)cc12 [Indocate] (200 µM),30.6 ± 5
9,CNc1ccc(O)cc1 [4-(Methylamino)phenol Sulfate] (10 µM),17.6 ± 8.6
10,CC1=C(/C=C/C(C)=C\C=C\C(C)=C\C(=O)O)C(C)(C)CCC1 [9-cis Retinoic acid] (100 µM),44.4 ± 15
11,CCCCCCCCCCCCN(CCO)CCO [Lauryldiethanolamine] (10 µM),-10.1 ± 4.7
12,"c1ccc(-c2ccccn2)nc1 [2,2'-Dipyridyl] (200 µM)",-9.09 ± 20
13,N=C1C=CC(=C(c2ccc(N)cc2)c2ccc(N)cc2)C=C1 [C.I. Basic Red 9 monohydrochloride] (10 µM),10.7 ± 6.1
14,"Nc1ccc(Nc2ccccc2)cc1 [N-Phenyl-1,4-benzenediamine] (200 µM)",46.9 ± 11
15,O=C(Nc1ccccc1)c1cc(Cl)ccc1O [5-Chlorosalicylanilide] (10 µM),-4.26 ± 3.3
16,Cc1occc1S [2-Methyl-3-furanthiol] (200 µM),36.6 ± 1.1
17,CCCCCCCCN [n-Octylamine] (100 µM),-6.09 ± 0.05
18,CCN(CC)CCOc1ccc2c(c1)C(=O)c1cc(OCCN(CC)CC)ccc1-2 [Tilorone] (200 µM),79.8 ± 17
19,Oc1ccc2ccccc2c1N=Nc1ccccc1 [C.I. Solvent Yellow 14] (200 µM),-0.27 ± 5.9
20,"c1ccc(SCCSc2ccccc2)cc1 [1,2-Bis(phenylthio)ethane] (100 µM)",-6.44 ± 3
